Reference: the supplement of paper PMC11732987, “Enantioselective OTUD7B fragment discovery through chemoproteomics screening and high-throughput optimisation” (Communications Chemistry, 2025)

Tests used:
Assay in all cases: log2 ratio of Biotin-Ahx-Ub-VS probe labelling (fragment/DMSO); higher = less target engagement (more negative = stronger competition), active = hit call of the paper (q ≤ 0.05, log2 ratio ≤ -1)
Conditions in all cases: compound concentration: 200 uM; treatment time: 3 h
USP19 = target: T1, USP19 (UniProt O94966)
T1 sequence (whole entry): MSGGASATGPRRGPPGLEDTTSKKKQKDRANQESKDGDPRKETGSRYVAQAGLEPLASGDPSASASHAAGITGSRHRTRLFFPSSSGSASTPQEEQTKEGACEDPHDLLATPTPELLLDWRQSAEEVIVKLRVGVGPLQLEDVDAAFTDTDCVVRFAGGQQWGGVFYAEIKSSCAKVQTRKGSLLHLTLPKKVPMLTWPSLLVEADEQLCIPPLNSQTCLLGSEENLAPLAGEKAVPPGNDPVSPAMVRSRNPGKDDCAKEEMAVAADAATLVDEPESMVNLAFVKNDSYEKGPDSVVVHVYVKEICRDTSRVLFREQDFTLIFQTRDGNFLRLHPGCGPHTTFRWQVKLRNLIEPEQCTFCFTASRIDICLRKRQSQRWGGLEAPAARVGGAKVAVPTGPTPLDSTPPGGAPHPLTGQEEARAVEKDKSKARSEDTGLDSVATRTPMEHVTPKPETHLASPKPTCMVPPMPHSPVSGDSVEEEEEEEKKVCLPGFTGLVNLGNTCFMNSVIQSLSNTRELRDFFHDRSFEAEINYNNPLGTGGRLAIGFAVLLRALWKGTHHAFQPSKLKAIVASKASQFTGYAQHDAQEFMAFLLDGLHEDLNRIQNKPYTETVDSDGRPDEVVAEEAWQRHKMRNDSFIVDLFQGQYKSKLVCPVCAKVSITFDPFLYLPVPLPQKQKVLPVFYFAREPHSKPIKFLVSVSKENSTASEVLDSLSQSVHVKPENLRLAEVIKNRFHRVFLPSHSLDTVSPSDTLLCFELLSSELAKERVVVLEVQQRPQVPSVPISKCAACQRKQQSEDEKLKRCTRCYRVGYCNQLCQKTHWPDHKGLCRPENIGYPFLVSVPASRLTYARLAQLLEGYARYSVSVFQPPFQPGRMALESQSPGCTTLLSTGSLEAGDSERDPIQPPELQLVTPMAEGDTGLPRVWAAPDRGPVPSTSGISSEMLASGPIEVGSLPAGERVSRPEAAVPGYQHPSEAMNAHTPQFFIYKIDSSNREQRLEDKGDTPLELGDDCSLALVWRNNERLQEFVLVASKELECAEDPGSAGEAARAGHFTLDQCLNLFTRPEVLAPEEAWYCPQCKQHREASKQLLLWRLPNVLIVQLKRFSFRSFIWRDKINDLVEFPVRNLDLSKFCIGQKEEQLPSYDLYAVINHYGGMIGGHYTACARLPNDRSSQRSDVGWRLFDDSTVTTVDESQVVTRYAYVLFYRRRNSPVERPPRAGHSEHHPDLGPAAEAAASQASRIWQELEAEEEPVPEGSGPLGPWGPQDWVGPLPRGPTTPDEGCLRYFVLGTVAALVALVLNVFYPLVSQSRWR
In short: (§1)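 Each value is an average log2 ratio of fragment to vehicle, tested by unpaired t-test. The underlying Spectronaut label-free quantities were global-median-normalised, and only proteins with ≥2 unique peptides were included. Triplicate HEK293T lysate samples (495 µg) were exposed to fragment at 200 µM or vehicle for 3 h, then to Biotin-Ahx-Ub-VS at 0.5 µM final for 1 h, before NeutrAvidin enrichment of labelled DUBs, LysC and trypsin digestion, and diaPASEF LC-MS/MS.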

USP24 = USP24 (UniProt Q9UPU5)
USP24, sequence (Q9UPU5 whole entry): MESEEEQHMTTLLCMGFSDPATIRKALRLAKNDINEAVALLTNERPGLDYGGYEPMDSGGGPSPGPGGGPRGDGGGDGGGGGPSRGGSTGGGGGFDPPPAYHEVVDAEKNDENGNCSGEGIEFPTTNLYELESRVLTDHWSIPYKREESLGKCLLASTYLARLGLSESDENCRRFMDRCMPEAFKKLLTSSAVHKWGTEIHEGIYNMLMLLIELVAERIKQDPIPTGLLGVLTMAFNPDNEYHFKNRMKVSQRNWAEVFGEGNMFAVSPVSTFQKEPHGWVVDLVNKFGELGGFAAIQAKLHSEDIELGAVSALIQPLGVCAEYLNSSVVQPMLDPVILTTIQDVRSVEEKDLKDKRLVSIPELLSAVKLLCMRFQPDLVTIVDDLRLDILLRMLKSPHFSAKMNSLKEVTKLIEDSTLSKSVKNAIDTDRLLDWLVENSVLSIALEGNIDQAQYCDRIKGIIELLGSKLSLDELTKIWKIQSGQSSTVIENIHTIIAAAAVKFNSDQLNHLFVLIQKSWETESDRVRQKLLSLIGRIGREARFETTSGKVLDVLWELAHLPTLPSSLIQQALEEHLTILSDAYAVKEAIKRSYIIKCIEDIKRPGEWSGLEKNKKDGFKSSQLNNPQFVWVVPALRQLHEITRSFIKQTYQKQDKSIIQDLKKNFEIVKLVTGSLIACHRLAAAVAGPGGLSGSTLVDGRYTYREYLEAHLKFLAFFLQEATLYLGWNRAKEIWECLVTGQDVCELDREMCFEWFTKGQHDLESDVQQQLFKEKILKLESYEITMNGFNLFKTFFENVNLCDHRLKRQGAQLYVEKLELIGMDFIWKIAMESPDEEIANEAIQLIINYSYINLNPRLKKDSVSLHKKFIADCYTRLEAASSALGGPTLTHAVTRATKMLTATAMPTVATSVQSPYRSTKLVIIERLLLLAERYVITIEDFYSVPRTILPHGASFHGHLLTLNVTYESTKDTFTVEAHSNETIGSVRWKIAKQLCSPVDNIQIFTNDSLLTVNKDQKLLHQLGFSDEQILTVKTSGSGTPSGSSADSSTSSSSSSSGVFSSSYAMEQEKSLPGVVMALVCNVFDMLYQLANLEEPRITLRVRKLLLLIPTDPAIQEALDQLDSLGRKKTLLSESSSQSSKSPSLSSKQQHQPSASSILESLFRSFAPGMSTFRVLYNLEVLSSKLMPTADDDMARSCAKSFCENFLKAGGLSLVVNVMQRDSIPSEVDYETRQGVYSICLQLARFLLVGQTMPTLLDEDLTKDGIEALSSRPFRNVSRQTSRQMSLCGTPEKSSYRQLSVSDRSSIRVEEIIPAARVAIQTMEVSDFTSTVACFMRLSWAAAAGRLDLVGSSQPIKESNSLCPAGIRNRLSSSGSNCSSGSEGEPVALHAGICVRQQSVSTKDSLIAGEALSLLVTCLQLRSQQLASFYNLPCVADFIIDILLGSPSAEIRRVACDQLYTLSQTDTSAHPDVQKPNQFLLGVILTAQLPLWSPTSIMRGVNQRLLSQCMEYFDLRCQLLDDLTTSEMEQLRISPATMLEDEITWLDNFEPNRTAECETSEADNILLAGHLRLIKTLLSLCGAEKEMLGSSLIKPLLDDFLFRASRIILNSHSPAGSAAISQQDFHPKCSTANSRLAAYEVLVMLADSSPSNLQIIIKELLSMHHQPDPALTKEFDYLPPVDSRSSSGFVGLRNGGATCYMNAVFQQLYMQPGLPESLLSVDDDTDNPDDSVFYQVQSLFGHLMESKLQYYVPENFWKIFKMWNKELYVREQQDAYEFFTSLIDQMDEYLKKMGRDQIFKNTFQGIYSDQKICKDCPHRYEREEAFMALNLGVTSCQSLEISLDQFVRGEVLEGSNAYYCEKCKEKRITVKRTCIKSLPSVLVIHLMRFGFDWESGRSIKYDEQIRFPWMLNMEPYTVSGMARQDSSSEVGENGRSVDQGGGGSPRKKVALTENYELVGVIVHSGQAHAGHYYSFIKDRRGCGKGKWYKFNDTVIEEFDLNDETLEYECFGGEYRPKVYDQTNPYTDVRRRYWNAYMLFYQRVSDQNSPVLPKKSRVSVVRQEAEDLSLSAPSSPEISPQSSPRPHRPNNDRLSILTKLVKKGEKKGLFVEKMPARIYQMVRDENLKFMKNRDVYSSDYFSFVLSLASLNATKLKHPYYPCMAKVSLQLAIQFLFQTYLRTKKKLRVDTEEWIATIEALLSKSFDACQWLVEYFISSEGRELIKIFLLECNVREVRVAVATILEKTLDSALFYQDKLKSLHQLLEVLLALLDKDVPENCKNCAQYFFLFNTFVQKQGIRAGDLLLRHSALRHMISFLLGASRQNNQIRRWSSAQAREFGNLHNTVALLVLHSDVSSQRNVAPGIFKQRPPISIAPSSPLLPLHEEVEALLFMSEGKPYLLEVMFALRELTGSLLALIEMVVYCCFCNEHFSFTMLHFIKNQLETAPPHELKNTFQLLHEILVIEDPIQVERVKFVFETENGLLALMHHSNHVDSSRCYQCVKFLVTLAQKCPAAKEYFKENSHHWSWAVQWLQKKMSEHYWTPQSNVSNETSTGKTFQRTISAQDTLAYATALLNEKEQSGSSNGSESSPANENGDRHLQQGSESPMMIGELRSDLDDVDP
In short: as §1

USP25 = target: T2, USP25 (UniProt Q9UHP3)
T2 sequence (whole entry): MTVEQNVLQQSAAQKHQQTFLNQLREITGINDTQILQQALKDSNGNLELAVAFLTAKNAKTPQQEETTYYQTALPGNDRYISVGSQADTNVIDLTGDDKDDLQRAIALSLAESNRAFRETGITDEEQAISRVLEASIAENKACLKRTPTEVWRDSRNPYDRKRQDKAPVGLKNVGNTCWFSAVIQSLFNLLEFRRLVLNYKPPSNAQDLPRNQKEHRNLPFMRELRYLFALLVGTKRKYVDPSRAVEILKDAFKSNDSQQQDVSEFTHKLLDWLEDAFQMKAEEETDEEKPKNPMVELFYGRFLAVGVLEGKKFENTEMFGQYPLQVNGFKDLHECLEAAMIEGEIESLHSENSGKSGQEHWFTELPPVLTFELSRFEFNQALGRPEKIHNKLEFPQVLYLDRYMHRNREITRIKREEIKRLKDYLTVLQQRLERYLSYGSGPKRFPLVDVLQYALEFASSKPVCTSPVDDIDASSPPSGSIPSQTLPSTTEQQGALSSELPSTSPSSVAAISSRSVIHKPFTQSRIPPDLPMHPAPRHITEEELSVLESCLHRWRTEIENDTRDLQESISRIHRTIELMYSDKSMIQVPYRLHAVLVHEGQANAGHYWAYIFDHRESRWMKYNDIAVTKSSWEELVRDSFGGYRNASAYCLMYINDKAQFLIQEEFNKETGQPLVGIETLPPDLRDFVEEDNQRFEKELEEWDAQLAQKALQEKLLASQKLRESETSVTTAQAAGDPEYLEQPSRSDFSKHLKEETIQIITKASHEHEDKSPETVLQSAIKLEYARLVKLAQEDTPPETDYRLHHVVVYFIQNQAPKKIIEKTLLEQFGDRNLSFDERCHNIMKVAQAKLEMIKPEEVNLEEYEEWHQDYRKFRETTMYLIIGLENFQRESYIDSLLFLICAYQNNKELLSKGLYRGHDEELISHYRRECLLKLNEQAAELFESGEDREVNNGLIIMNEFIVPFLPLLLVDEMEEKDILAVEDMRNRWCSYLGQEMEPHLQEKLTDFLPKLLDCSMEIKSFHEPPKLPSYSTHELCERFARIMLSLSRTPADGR
In short: as §1

USP28 = target: T3, USP28 (UniProt Q96RU2)
T3 sequence (whole entry): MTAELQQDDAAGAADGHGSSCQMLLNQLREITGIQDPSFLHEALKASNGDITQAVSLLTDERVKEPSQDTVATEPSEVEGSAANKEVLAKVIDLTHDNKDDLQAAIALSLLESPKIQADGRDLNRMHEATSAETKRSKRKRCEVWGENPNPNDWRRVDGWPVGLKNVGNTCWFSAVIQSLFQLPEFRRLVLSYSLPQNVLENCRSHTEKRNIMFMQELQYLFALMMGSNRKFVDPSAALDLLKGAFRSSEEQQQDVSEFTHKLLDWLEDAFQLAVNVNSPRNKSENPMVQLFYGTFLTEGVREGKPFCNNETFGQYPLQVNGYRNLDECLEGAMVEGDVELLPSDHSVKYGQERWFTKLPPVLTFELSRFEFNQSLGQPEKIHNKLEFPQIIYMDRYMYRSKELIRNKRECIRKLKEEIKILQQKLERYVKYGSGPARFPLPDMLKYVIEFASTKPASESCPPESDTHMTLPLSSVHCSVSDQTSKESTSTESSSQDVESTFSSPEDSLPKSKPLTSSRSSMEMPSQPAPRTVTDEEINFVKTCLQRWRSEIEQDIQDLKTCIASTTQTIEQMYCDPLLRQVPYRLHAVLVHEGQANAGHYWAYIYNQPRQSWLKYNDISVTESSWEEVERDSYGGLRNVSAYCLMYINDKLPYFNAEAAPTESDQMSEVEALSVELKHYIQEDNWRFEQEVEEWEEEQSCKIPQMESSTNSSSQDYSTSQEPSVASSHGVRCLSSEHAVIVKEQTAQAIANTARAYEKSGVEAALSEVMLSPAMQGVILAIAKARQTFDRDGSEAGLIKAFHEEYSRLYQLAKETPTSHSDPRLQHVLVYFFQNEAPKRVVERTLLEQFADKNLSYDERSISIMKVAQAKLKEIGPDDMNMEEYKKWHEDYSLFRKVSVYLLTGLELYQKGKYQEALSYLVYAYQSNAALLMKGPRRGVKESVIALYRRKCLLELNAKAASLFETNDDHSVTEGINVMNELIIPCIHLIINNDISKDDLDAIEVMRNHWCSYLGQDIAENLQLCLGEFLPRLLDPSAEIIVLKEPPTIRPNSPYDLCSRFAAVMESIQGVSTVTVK
In short: as §1

Measured: log2 ratio of Biotin-Ahx-Ub-VS probe labelling

Cc1ccc(CN(C)C(=O)CCl)o1
inactive: USP19 -0.241 | USP24 -0.411 | USP25 -0.156 | USP28 -0.465
